Compounds with a hit are over-represented: about 12% of the library has one in this group of screens.
HP1b chromo inh = blocks HP1-beta chromodomain binding to methylated histone tails; P83916; 390,000 compounds, 0.56% hits; AlphaScreen HP1-beta / biotin-H3K9me3 peptide binding; Potency, µM (top dose mostly 114 µM), without a hit: at the highest dose activity change, negative = inhibition, usual class: inhibitors; note: nearly all actives have a fitted effect of over 70% in size
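AlphaScreen: HP1-beta (50 nM) preformed 30 min with biotin-H3(1-18)K9me3 peptide (50 nM) in PBS pH 7.4, 0.01% Tween-20. Compound added for 30 min at RT, then streptavidin donor/nickel chelate acceptor beads (10 ug/mL) for 30 min.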
JMJD2A Tudor = blocks the human JMJD2A Tudor domain; AlphaScreen JMJD2A-Tudor / H3K4me3 peptide binding; 390,000 compounds, 4.4% hits; Potency, µM (top dose mostly 114 µM), for the others: at the highest dose activity change, negative = inhibition, usual class: inhibitors; O75164; note: % is set by controls: 0 for no effect and ±100 for the full control effect; nearly all actives have a fitted effect of over 50% in size
L3MBTL1 inh = blocks human L3MBTL1; AlphaScreen L3MBTL1–H3K9me1 peptide binding; Potency, µM (titrated, usually from 57.1 µM), inactives show at the highest dose activity, negative = inhibition, actives largely listed as inhibitors; 230,000 compounds, 0.66% hits; note: % is set by controls: 0 for no effect and ±100 for the full control effect; nearly all actives have a fitted effect of over 60% in size
Target sequence (Q9Y468 whole entry, looked up): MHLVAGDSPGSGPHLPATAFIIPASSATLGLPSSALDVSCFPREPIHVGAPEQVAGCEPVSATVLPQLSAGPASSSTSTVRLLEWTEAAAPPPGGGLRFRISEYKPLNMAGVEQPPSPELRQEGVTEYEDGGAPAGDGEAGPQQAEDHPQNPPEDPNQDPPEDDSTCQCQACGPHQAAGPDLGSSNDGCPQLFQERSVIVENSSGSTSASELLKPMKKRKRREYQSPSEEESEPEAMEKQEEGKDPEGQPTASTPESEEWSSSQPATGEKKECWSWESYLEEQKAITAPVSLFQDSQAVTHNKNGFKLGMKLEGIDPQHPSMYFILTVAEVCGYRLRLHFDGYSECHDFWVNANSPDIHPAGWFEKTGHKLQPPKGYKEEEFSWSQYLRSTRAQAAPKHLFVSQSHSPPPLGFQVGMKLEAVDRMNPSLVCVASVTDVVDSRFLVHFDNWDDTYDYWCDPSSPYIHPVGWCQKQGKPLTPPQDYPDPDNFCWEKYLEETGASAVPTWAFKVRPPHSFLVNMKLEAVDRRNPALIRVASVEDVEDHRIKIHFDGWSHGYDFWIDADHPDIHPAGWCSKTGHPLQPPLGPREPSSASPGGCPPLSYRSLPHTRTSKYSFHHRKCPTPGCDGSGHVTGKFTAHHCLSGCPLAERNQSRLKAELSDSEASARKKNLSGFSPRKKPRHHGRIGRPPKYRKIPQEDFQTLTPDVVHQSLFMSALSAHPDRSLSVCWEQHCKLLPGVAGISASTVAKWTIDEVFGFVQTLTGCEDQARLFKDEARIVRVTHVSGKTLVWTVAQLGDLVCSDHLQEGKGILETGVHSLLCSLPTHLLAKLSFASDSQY
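AlphaScreen proximity signal between nickel-chelate acceptor and streptavidin donor beads (final 10 ug/mL) reports binding of 50 nM L3MBTL1 to 75 nM biotin-H3 K9me1 peptide; complex incubated with compounds 30 min at room temperature; cefsulodin titration as control.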
Sfp PPTase inh = blocks B. subtilis Sfp PPTase activity; Biochemical Sfp PPTase activity, qHTS; Q9F4F7; 310,000 compounds, 3.5% hits; Potency, µM, for the others: largest response in the series, negative = inhibition, actives largely listed as inhibitors;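 note: the enzyme is Sfp with the accession as filed and its product quenches rhodamine fluorescence; 0% = enzyme reaction without inhibitor and -100% = no enzyme wells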
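Step 1, compound plus 15 nM Sfp-PPTase, 15 min, room temperature. Step 2, add rhodamine-CoA (5 uM) and BHQ-2-YbbR (12.5 uM). Step 3, read 525/598 nm fluorescence at 0 and 30 min.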
G9a block = inhibitors of human histone lysine methyltransferase G9a | Potency, µM (series often up to 102 µM), without a hit: at the highest dose activity, negative = inhibition, most hits filed as inhibitors | G9a H3K9 monomethylation, AlphaScreen, 2 h | Q96KQ7 | 350,000 compounds, 8.8% hits; note: % is set by controls: 0 for no effect and ±100 for the full control effect; nearly all actives have a fitted effect of over 75% in size
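Readings reflect AlphaScreen signal from monomethyl-H3K9 antibody detection. HMT at 20 nM; substrate b-H3K9 500 nM; cofactor SAM 20 uM; 2 h RT reaction; compounds tested as titrations in qHTS with 15 min preincubation.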
BAZ2B inh = BAZ2B (human) inhibition. Q9UIF8. AlphaScreen BAZ2B-H3K14Ac peptide displacement. Potency, µM (top dose mostly 114 µM), for the others: at the top dose activity change, negative = inhibition, actives largely listed as inhibitors. 360,000 compounds, 4.4% hits; note: % is set by controls: 0 for no effect and ±100 for the full control effect; nearly all actives have a fitted effect of over 60% in size
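BAZ2B 50 nM plus b-H3(5-23)K14Ac 50 nM, PBS pH 7.4/0.01% Tween-20, 30 min RT; compound added (max 110 uM), 30 min RT; streptavidin donor/Ni-chelate acceptor beads 10 ug/mL final, 20 min dark; AlphaScreen read.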
* marks the source's active call; other numbers are inactive results; u = inconclusive; x = no result shown; ! = repeats disagree; [ ] = remark or other dose. Calls come from the whole dose curve; as a rule, active = well fitted curve in the direction sought with a large enough effect; inconclusive = small, poorly fitted or top-dose-only effect, or another doubt; inactive = no such curve, though single readings can be large; an effect the other way counts as inactive or inconclusive. Potency is the fitted concentration of half-maximal effect.

SMILES	HP1b chromo inh	JMJD2A Tudor	L3MBTL1 inh	Sfp PPTase inh	G9a block	BAZ2B inh
CCOc1cccc(=NC2CCCCC2)c2c(C)n(C)c(C)c12	u	u	-4%	-6%	50µM*	u
Cc1ccc(-c2csc(NC(CO)c3nc4ccccc4n3CCOCCO)n2)cc1 (stereo not drawn)	-4%	u	x	x	x	x
O=C1NC(=O)N(Cc2ccccc2)C(=O)/C1=C/N1CCCc2ccccc21	7%	u	u	-26%	7.9µM*	u
CC(C)c1ccc(N2C(=O)NC(=O)/C(=C/c3cnc(-c4ccccc4)nc3)C2=O)cc1	-5%	89µM*	-14%	56µM*	3.5µM*	u
O=c1[nH]c(=O)c2ccccc2o1	33%[57 µM]	7%	x	-18%	u	x
COc1cccc(N2C(=O)CC(=O)NC2=O)c1	3%	-25%	6%	-22%	u	-7%
O=C1NC(=S)NC(=O)C1C1CCCCC1	40%	-2%	x	79µM*	u	-8%
NC(=NCc1ccc(Cl)cc1)SCCCc1cnc[nH]1	x	x	x	-2%	46%[59 µM]	x
O=c1[nH]c(=O)n(C2CCCCC2)c(O)c1C1NCCc2ccccc21 (stereo not drawn)	52%	-3%	x	35µM*	u	-4%
c1cc(CN2CC3(CCNCC3)C2)ccn1	x	x	x	-11%	-6%[12.7 µM]	x
O=C1NC(=O)C(=Cc2ccsc2)C(=O)N1	50%	6%	6%	u	-24%	4%
O=C(c1cc2ccccn2n1)N1CCN(Cc2ccccc2)CC1	43%	-1%	x	-18%	u	1%
CN1C(=O)C(Cc2ccsc2)C(=O)N(C)C1=O	64%	-10%	u	28µM*	11µM*	-31%
CN1C(=O)C(=Cc2coc3ccccc3c2=O)C(=O)N(C)C1=O	15%	-18%	0%	-20%	32µM*	-4%
Cc1cccc(CN2CCc3nc(N4CCN(c5ccccn5)CC4)ncc3C2)c1	6%	79µM*	x	x	u	50µM*
CN1CCN(c2ccc(/C=C3\C(=O)NC(=S)N(c4cccc(Br)c4)C3=O)o2)CC1	u	u	-20%	10%	u	40µM*
O=C(OC1CC2CCC(N2)C1C(=O)O)c1ccccc1 (stereo not drawn)	16%	89µM*	3%	x	x	x
O=C(N[C@@H]1CN2CCC1CC2)c1cc(Cl)cc2[nH]cnc12	x	x	x	2%	x	x
CCC(C=C[C@@H]1OC(=O)C=C[C@H]1C)=C[C@H](C)CC=CC(C)=C[C@@H](C)C(=O)[C@@H](C)[C@H](O)[C@@H](C)CC(C)=CC(=O)O	x	x	x	0.71µM*	u	x
Cc1cc(C)cc(C(=O)OC2C[C@H]3CC[C@@H](C2)N3C)c1 (stereo partly drawn)	x	x	x	0%	x	x
CN1C(=O)C(=Cc2cn(CC#N)c3ccccc23)C(=O)N(C)C1=O	29%	-18%	x	-8%	-17%	-5%
COC(=O)CCCc1[se]c2ccccc2c1I	x	x	x	-28%	85%[59 µM]	x
COc1ccc(-n2c(O)c(C(C)=NCc3ccc4c(c3)OCO4)c(=O)[nH]c2=O)cc1	8%	-6%	x	1%	7%	-12%
CCCN1CCc2cccc3c2[C@H]1Cc1ccc(O)c(O)c1-3	16µM*	22µM*	x	x	1.7µM*	x
O=[N+]([O-])c1ccc([As](=O)(O)O)cc1	x	x	x	5%	u	x
SMILES	HP1b chromo inh	JMJD2A Tudor	L3MBTL1 inh	Sfp PPTase inh	G9a block	BAZ2B inh
CC(C)(C)c1ccc(O)c(N=Cc2c(O)ccc3ccccc23)c1	30%	u	-4%	17%	8.9µM*	40µM*
O=C(O)CCn1cc(C=C2C(=O)NC(=O)NC2=O)c(-c2cc3ccccc3oc2=O)n1	19%	-12%	-3%	40µM*	u	u
NCCNC[C@@H](N)CCCN=C(N)N[N+](=O)[O-]	x	x	x	11%	x	x
CCCCn1c(O)c(C(C)=NCCN2CCCCC2)c(=O)[nH]c1=O	16%	-20%	-8%	-9%	28µM*	-2%
Cc1cc(C(=O)CN2C(=O)c3ccccc3C2=O)c(C)n1C1CC1	22%	-5%	33%	-24%	27%[0.501 µM]	9%
NCC(CC(=O)O)c1ccc(Cl)s1 (stereo not drawn)	x	x	x	24%	37%[59 µM]	x
CSCCC(=O)Nc1cc(S(=O)(=O)N2CCOCC2)ccc1N1CCN(C)CC1	19%	-16%	-5%	20%	u	-2%
CCOC(=O)CNC(=O)CSP(=S)(OCC)OCC	20%	13%	x	79µM*	u	2%
O=C1NC(=O)N(c2ccc(Br)cc2)C(=O)/C1=C/c1ccsc1	27%	-22%	x	32µM*	20µM*	14%
CCOc1ccc(C2SCC(=O)Nc3c2c(=O)[nH]n3C2CCCCCC2)cc1 (stereo not drawn)	18%	-24%	-2%	13%	2%[59 µM]	-21%
S=P(Nn1cnnc1)(c1ccc(Br)cc1)c1ccc(Br)cc1	25%	-25%	x	79µM*	-21%	-5%

Source: PubChem BioAssay
